Source: PubChem BioAssay (EPA / NIEHS)
Records with an inconclusive call do not appear. Active and inactive are the calls of the source. How the source made its calls: active means hit-call score of the fitted dose curve at least 0.9, where 1 is the maximum; inconclusive means response in the unintended direction; inactive means score below 0.9.

Tests used:
[1] = molecular target: Bile acid receptor (Homo sapiens) (UniProt Q96RI1); assay: OT_FXR_FXRSRC1_0480: Odyssey Thera (OT) 8-hour HEK293T Protein-Complementation Assay for Farnesoid X receptor/SRC-1 Co-activator (AID 2283383)
Outline: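 HEK293T cells expressing FXR and SRC-1 fused to reporter fragments were dosed with compound for 8 h; fluorescence from the reconstituted reporter marked co-activator recruitment. Gain of signal was fitted against the DMSO baseline.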

[2] = molecular target: Bile acid receptor (Homo sapiens) (UniProt Q96RI1); assay: OT_FXR_FXRSRC1_1440: Odyssey Thera (OT) 24-hour HEK293T Protein-Complementation Assay for Farnesoid X receptor/SRC-1 Co-activator (AID 2283384)
Outline: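 HEK293T cells were dosed with compound and read 24 h later by fluorescence intensity from protein-fragment complementation reporting FXR/SRC-1 co-activator interaction. Gain of signal was fitted relative to DMSO negative control as baseline.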

[3] = molecular target: Retinoic acid receptor RXR-alpha (Homo sapiens) (UniProt P19793); assay: OT_NURR1_NURR1RXRa_0480: Odyssey Thera (OT) 8-hour HEK293T Protein Complementation Assay for Nurr1/retinoid X receptor (RXR) (AID 2283385)
Outline: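 HEK293T cells expressing Nurr1 and RXRα fused to reporter fragments were dosed with compound for 8 hours. Complex formation was read as fluorescence intensity and analysed as gain of signal against DMSO as baseline.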

[4] = molecular target: Retinoic acid receptor RXR-alpha (Homo sapiens) (UniProt P19793); assay: OT_NURR1_NURR1RXRa_1440: Odyssey Thera (OT) 24-hour HEK293T Protein Complementation Assay for Nurr1/retinoid X receptor (RXR) (AID 2283386)
Outline: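 HEK293T cells were dosed with compound and read 24 h later by fluorescence intensity in a protein-fragment complementation format, where Nurr1–RXRα interaction reconstitutes a split reporter. Activity was fitted as gain of signal relative to DMSO baseline.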

[5] = molecular target: Peroxisome proliferator-activated receptor gamma (Homo sapiens) (UniProt P37231); assay: OT_PPARg_PPARgSRC1_0480: Odyssey Thera (OT) 8-hour Protein-Complementation Assay for Peroxisome Proliferator-activated Receptor Gamma / SRC-1 Co-activator (AID 2283387)
Outline: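 Split-YFP (IFP1/IFP2) PPARg/SRC-1 reporter, HEK293T, 37 °C, 5% CO2; 8 h compound; formaldehyde fix + Draq5; high-content imaging, N/C ratio, ≥350 cells/image, positive direction vs DMSO.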

[6] = molecular target: Peroxisome proliferator-activated receptor gamma (Homo sapiens) (UniProt P37231); assay: OT_PPARg_PPARgSRC1_1440: Odyssey Thera (OT) 24-hour Protein-Complementation Assay for Peroxisome Proliferator-activated Receptor Gamma/ SRC-1 Co-activator (AID 2283388)
Outline: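 HEK293T transiently transfected with PPARg/SRC-1 split-Venus YFP fusions 48 h before dosing, then treated 24 h at 37C. Fixed cells imaged; nuclear/cytoplasmic 488 nm fluorescence ratio, gain of signal versus DMSO.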

[7] = molecular target: Estrogen receptor (Homo sapiens) (UniProt P03372); assay: OT_ERa_GFPERaERE_0120: Odyssey Thera (OT) 2-hour HeLa Transcription Induction Assay for Estrogen Receptor (AID 2283382)
Outline: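 HeLa cells were dosed with test chemical and read 2 hours later for GFP-ERα/ERE-linked fluorescent protein induction by fluorescence microscopy. Gain-of-signal was fitted relative to DMSO baseline, quantified by high content image analysis.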

Estrogen receptor (Homo sapiens), sequence (P03372 whole entry, looked up): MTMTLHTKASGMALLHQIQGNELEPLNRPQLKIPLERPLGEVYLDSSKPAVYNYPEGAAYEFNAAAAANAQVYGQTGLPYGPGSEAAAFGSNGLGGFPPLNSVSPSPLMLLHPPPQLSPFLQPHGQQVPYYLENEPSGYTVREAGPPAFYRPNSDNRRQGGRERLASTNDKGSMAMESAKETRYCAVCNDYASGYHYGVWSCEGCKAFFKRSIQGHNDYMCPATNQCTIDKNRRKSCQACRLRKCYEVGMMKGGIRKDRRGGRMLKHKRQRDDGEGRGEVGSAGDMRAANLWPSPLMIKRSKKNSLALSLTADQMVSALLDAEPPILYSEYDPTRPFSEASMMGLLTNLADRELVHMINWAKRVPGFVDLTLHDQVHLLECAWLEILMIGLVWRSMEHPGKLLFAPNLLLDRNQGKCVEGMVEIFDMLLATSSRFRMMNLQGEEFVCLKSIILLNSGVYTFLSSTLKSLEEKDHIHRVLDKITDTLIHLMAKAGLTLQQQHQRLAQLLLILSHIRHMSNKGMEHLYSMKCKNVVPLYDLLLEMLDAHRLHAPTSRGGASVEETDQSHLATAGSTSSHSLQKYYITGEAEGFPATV
Retinoic acid receptor RXR-alpha (Homo sapiens), sequence (P19793 whole entry, looked up, the tested form may be a part): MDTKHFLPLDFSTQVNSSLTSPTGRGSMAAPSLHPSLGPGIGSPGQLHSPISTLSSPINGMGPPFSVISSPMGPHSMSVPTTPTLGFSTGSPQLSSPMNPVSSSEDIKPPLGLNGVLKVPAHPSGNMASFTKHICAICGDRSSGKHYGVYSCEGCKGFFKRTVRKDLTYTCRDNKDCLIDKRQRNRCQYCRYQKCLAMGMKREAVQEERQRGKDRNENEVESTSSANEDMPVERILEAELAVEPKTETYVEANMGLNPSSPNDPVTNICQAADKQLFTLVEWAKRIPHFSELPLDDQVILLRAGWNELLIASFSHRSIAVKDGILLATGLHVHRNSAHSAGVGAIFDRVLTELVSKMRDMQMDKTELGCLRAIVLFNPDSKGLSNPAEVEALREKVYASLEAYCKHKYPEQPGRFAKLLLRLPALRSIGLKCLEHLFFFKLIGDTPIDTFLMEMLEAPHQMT
Bile acid receptor (Homo sapiens), sequence (Q96RI1 whole entry, looked up, the tested form may be a part): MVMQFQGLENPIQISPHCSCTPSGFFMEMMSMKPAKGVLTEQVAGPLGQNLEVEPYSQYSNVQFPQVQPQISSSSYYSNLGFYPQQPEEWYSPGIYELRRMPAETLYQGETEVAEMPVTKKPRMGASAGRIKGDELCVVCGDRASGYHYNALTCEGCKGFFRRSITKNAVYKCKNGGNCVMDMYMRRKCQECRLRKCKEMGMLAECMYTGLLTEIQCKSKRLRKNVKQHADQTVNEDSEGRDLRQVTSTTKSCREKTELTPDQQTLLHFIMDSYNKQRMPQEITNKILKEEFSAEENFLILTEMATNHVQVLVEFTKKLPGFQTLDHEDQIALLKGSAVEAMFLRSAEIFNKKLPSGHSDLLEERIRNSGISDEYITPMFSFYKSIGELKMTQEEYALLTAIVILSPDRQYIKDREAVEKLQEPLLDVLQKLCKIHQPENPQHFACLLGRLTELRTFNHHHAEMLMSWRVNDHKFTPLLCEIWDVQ
Peroxisome proliferator-activated receptor gamma (Homo sapiens), sequence (P37231 whole entry, looked up, the tested form may be a part): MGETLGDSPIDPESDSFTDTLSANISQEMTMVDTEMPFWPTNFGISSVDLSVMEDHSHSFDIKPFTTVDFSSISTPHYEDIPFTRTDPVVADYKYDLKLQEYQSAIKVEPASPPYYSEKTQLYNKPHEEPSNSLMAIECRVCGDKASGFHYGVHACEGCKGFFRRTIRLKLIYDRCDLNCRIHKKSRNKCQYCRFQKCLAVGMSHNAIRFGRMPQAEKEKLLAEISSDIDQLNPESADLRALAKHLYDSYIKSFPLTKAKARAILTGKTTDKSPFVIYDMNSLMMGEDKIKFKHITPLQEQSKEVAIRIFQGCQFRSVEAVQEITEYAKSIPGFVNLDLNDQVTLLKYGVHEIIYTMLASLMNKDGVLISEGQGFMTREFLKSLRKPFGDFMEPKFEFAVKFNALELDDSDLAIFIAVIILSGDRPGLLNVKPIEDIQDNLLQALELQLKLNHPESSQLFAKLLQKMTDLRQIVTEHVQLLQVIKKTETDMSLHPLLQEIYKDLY

For `CCOC(=O)c1ccc(N)cc1`, the outcome [1] was “inactive”, the AC50 [2] was 20.2 µM (active) and the outcome [3] was “inactive”. The AC50 [4] was 31.8 µM (active), the outcome [5] was “inactive” and the outcome [6] was “inactive”.

`CC1CCC(C(C)C)C(O)C1` (stereo unspecified) was tested, and the outcome [1] was “inactive”, the outcome [2] was “inactive” and the outcome [4] was “inactive”. The outcome [5] was “inactive” and the outcome [6] was “inactive”.

`CCCCCCCCSCCO` was tested, and the AC50 [1] was 74.1 µM (active), the outcome [2] was “inactive” and the outcome [3] was “inactive”. For the same compound, the outcome [4] was “inactive”, the outcome [5] was “inactive” and the outcome [6] was “inactive”.

`C=CC(=O)OCCCC` was tested, and the outcome [1] was “inactive”, the outcome [2] was “inactive” and the outcome [3] was “inactive”. For the same compound, the outcome [4] was “inactive”.

`c1ccc(Oc2ccccc2)cc1` was tested, and the outcome [1] was “inactive” and the outcome [3] was “inactive”.

`CCCCOC(=O)CCCCCCCC(=O)OCCCC` was tested, and the outcome [1] was “inactive”, the outcome [3] was “inactive” and the outcome [4] was “inactive”. The outcome [5] was “inactive” and the outcome [6] was “inactive”.

In the case of `CCCCCC(C=O)=Cc1ccccc1`, the outcome [1] was “inactive”, the outcome [2] was “inactive” and the outcome [3] was “inactive”. For the same compound, the outcome [5] was “inactive” and the outcome [6] was “inactive”.

`O=c1c(O)c(-c2ccc(O)cc2)oc2cc(O)cc(O)c12` was tested, and the outcome [1] was “inactive”, the AC50 [2] was 19.8 µM (active) and the outcome [3] was “inactive”. For the same compound, the outcome [4] was “inactive” and the outcome [6] was “inactive”.

For `CC(C)CCCCCCc1ccc(OCCOCCO)cc1`, the outcome [7] was “inactive”, the outcome [4] was “inactive” and the outcome [5] was “inactive”. The outcome [6] was “inactive”.

For `CC(C)NCC(O)COc1ccc(CC(N)=O)cc1` (stereo unspecified), the outcome [7] was “inactive”, the outcome [3] was “inactive” and the outcome [4] was “inactive”. For the same compound, the outcome [5] was “inactive” and the outcome [6] was “inactive”.

`CCCCCCCCc1ccc(S(=O)(=O)O)cc1` was tested, and the outcome [1] was “inactive”, the outcome [2] was “inactive” and the outcome [5] was “inactive”. The outcome [6] was “inactive”.

In the case of `OCC(O)c1ccccc1` (stereo unspecified), the outcome [7] was “inactive”, the outcome [3] was “inactive” and the outcome [4] was “inactive”.

For `CCCC(C)=O`, the outcome [1] was “inactive”, the outcome [2] was “inactive” and the outcome [3] was “inactive”. For the same compound, the outcome [4] was “inactive”, the outcome [5] was “inactive” and the outcome [6] was “inactive”.

For `O=CCc1ccccc1`, the AC50 [1] was 30.1 µM (active), the AC50 [3] was 19.1 µM (active) and the outcome [4] was “inactive”. For the same compound, the outcome [5] was “inactive” and the outcome [6] was “inactive”.

With `Nc1ccccc1[N+](=O)[O-]` the outcome [1] was “inactive”, the outcome [2] was “inactive” and the outcome [3] was “inactive”. The outcome [4] was “inactive”, the outcome [5] was “inactive” and the outcome [6] was “inactive”.
